Only some compounds are listed: those with a hit (about 4.6% of all), similar ones and a draw of the others.
Peg3 prom inh-1: inhibitors of Peg3 promoter; HeLa PEG-Prom luciferase reporter, luminescence, overnight; inhibition, % at 20 µM; 360,000 tested, 1.7% active;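 active = inhibition of at least 50% at 20 µM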
ABHD5-PLIN5 inh: ABHD5-PLIN5 protein interaction inhibition; Q00G26+Q8WTS1; Split G. princeps luciferase complementation, luminescence, 4 h; inhibition, % at 4 µM; 360,000 tested, 0.78% active; AID 602281;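 active = inhibition above the mean inhibition across every tested compound plus 3 SD, cut at about 22% in these data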;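 also: 0% = DMSO only wells and the 100% control is not disclosed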
Target sequence (Q00G26 whole entry, looked up): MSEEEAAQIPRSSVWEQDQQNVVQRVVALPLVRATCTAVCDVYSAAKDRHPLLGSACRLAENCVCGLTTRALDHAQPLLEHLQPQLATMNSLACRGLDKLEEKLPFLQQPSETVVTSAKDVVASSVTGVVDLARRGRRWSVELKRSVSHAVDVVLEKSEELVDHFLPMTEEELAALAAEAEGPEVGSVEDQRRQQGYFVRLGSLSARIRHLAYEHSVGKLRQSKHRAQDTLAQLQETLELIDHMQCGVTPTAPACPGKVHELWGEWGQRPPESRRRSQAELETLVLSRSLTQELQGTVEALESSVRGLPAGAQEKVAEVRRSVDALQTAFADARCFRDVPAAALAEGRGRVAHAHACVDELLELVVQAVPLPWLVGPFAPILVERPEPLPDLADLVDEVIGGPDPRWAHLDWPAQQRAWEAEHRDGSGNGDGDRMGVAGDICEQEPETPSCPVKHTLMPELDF
Target sequence (Q8WTS1 whole entry, looked up): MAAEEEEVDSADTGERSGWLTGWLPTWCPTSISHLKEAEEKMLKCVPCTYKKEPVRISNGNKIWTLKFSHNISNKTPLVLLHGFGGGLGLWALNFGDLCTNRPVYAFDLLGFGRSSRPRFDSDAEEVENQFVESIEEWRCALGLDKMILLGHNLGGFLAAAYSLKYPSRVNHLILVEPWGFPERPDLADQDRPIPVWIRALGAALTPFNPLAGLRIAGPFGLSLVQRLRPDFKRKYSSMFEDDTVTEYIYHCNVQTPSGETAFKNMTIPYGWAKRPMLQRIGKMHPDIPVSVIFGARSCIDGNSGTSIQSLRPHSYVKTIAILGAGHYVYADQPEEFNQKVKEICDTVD
CF NFkB block: cystic fibrosis NF-kB activation inhibition | KKLEB NF-kB-GFP reporter, PAF-induced, GFP fluorescence overnight | inhibition, % at 5 µM | 360,000 tested, 0.86% active | AID 588850;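 active = at least 50% inhibition at 5 µM, scaled per plate between neutral and stimulator controls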;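 also: PAF is a Pseudomonas aeruginosa culture filtrate used as stimulus; plate controls were PAF-stimulated DMSO wells for no effect and unstimulated DMSO wells for full effect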
KKLEB tox: reduces viability of KKLEB cystic fibrosis airway cells | AID 602141 | KKLEB CF airway cells viability, ATPlite luminescence, overnight; hits give low values; cells stimulated with P. aeruginosa culture filtrate | 360,000 tested, 0.36% active | activity change (cytotoxicity), % at 5 µM;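 active = corrected activity change at or below -50% at 5 µM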
HIF-2a block: HIF-2a inhibition; 360,000 tested, 0.72% active; inhibition, % at 18.8 µM; 786-0 RCC cells HIF-2a reporter, luciferase luminescence, overnight;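 active = inhibition of the luminescence signal of 40% or more relative to plate controls, in a single-dose primary screen at 18.75 µM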
Mdm2 MdmX PPI: disrupts the human Mdm2-MdmX interaction; 330,000 tested, 3% active; inhibition, % at 8 µM; SaOS-2 split-luciferase Mdm2/MdmX complementation, luminescence; O15151+Q00987;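 active = inhibition of at least 50% at 8 µM in the primary screen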
Mdm2 MdmX conf: human Mdm2/MdmX binding inhibition, confirmed. shares compounds with Mdm2 MdmX PPI. luminescent assay. inhibition, % at 8 µM. 10,000 tested, 55% active. AID 489028; in the data active = inhibition above about 40%
FLuc counter: inhibits full-length luciferase, flagging false Mdm2/MdmX hits; shares compounds with Mdm2 MdmX PPI; SaOS-2 full-length luciferase counterscreen, luminescence; inhibition, % at 8 µM; 6,200 tested, 77% active;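 active = mean inhibition at 8 µM reaching about 37%, which flags the compound as non-specific, limit read from the data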;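 also: p53-null SaOS-2 cells with luciferase driven by a doxycycline-inducible promoter; compound on cells about two nights before reading with doxycycline added after day one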
Peg3 prom inh-2: confirmation of Peg3 promoter inhibitors | 1,300 tested, 84% active | AID 602417 | inhibition, % at 20 µM | HeLa PEG-Prom luciferase reporter, luminescence, overnight | shares compounds with Peg3 prom inh-1;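 active = at 20 µM dose, 40% or more inhibition averaged across four replicates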
Active calls of the source: *; · = not tested or not shown; ! = repeats disagree.

SMILES	Peg3 prom inh-1	ABHD5-PLIN5 inh	CF NFkB block	KKLEB tox	HIF-2a block	Mdm2 MdmX PPI	Mdm2 MdmX conf	FLuc counter	Peg3 prom inh-2
Cc1c(C(=O)N2CCN(c3ccc(F)cc3)CC2)sc2ncnc(N3CCN(c4ccccn4)CC3)c12	50*	15	5	-3	6	53*	29	61*	87*
Cc1ccc2nc(N(CCCN(C)C)C(=O)c3ccc4c(c3)CCCC4)sc2c1	108*	22*	24	-33	4	51*	23	·	98*
CCCCCNC(=O)C1CCC(Cn2c(=S)[nH]c3ccccc3c2=O)CC1 (stereo not drawn)	11	0	-43	-1	3	6	·	·	·
c1ccc2c(-c3cccc4nccn34)cncc2c1	3	2	32	-14	19	·	·	·	·
CC(C)(C)c1ccc(CN2N=Nc3ccccc3S2(=O)=O)cc1	94*	4	47	-22	3	67*	47*	59*	55*
O=C1CCC[C@@H]2[C@@H](Cc3ccccc3)[C@H](N3CCN(c4ccccc4)CC3)C[C@@H]3CCN1[C@@H]32	5	5	29	-21	12	·	·	·	·
CC(C)CN(C(=O)COC(=O)/C=C/c1ccc(Cl)c(Cl)c1)c1c(N)n(Cc2ccccc2)c(=O)[nH]c1=O	89*	-4	27	-26	17	92*	18	·	44*
COc1ccc(C2c3ccc4ccccc4c3Oc3ncn(CCO)c(=N)c32)cc1OC (stereo not drawn)	60*	-5	39	-5	11	58*	33	·	82*
CCOc1ccc(N2C(=O)S/C(=C\c3ccc(O)c(OC)c3)C2=O)cc1	-19	6	0	9	-33	5	·	·	·
C[C@@H]1CN([C@H](C)CO)C(=O)c2cc(Br)cnc2O[C@@H]1CN(C)C(=O)Cc1ccccc1	11	0	-14	-4	4	·	·	·	·
O=C1c2cccc3cccc(c23)C(=O)N1CCc1ccccc1	-186	2	-42	-5	-241	-92	·	·	·
CCC1CCC2(CC1)NC(CO)(CO)CO2 (stereo not drawn)	-1	-8	8	-7	7	18	·	·	·
CN(C)c1ccc(/C=C2\SC(=O)N(CCc3nnc(N)s3)C2=O)cc1	72*	12	-20	-45	58*	32	·	·	54*
CCCCC(=O)NC(c1ccccc1Cl)c1ccc2cccnc2c1O (stereo not drawn)	58*	10	2	-11	13	80*	90*	22	65*
COCC(=O)N1CCC(Oc2ccc(C(=O)NCc3cc(C)n(C)n3)cc2)CC1	2	-4	1	-10	-3	-15	·	·	·
O=C(N/N=C\c1c(O)ccc2ccccc12)c1ccc(Cn2cccn2)o1	54*	11	10	11	12	75*	74*	25	67*
COc1ccc(C2c3ccc4ccccc4c3Oc3ncn(CCCO)c(=N)c32)cc1 (stereo not drawn)	65*	-6	18	-16	-4	93*	30	·	86*
Cn1c(=N)n(CC(=O)c2ccc(Br)s2)c2ccccc21	-138	9	4	-7	-184	12	·	·	·
Nc1cccc2nc3ccccc3cc12	95*	8	-89	-8	5	58*	78*	32	99*
Cc1nc2c(-c3ccc(F)cc3)cnn2c2c1CCC2	-119	3	31	-21	-161	-13	·	·	·
O=C(c1ccc(Cl)cc1)N1CCN(c2ccc([N+](=O)[O-])c(NCc3cccnc3)c2)CC1	55*	6	5	0	33	29	·	·	49*
COc1cccc(/C=N/Nc2ccc(C(=O)O)cc2)c1O	101*	-4	0	7	95*	54*	24	·	94*
Cc1ccccc1N1C(=O)c2cc(S(N)(=O)=O)c(Cl)cc2NC1C (stereo not drawn)	4	-2	-6	-11	0	2	·	·	·
O=C(/C=C/c1ccc(F)cc1)NC(=S)NNC(=O)c1cnccn1	55*	9	22	1	-2	50	·	·	40*
Cc1ccccc1S(=O)(=O)NC(=O)C1(C)CCN1C(=O)c1ccccc1CCc1ccccc1 (stereo not drawn)	6	-5	6	-9	10	·	·	·	·
SMILES	Peg3 prom inh-1	ABHD5-PLIN5 inh	CF NFkB block	KKLEB tox	HIF-2a block	Mdm2 MdmX PPI	Mdm2 MdmX conf	FLuc counter	Peg3 prom inh-2
CCOC(=O)c1c(NC(=O)c2ccc(S(=O)(=O)N3CCOCC3)cc2)sc2c1CC(C)(C)NC2(C)C	53*	2	28	-13	13	55*	34	·	9
CC(C)(C)OC(=O)NCCCCCNC(=O)c1[nH]cnc1C(=O)Nc1cccc(Cl)c1	9	-1	16	0	4	50	·	·	·
COc1ccc(C2c3c(ncn(CCCN4CCOCC4)c3=N)Oc3ccc4ccccc4c32)cc1OC (stereo not drawn)	69*	8	27	8	10	86*	51*	67*	86*
CCCN(C(=O)c1cccs1)c1c(N)n(Cc2ccccc2)c(=O)[nH]c1=O	2	3	32	-8	15	-9	·	·	·
CC(C)N(C(=O)[C@H]1C[C@H](CC(=O)NCC23CC4CC(CC(C4)C2)C3)C(=O)N2CCc3c([nH]c4ccc(Cl)cc34)[C@]12C)C(C)C	63*	-9	39	-3	-17	92*	50*	73*	43*
O=C(c1ccccc1)c1ccc(NCCCn2ccnc2)c([N+](=O)[O-])c1	-7	-3	-8	-2	-35	19	·	·	·
COc1coc(C(O)CN)cc1=O (stereo not drawn)	2	1	11	-2	-2	-30	·	·	·
Cc1ccc(NC(=O)Cn2c(C)cc(C)c(C#N)c2=O)c(Cl)c1	1	4	0	8	15	1	·	·	·
Cc1[nH]n2c(=O)cc(C(C)(C)C)nc2c1-c1ccccc1	54*	3	20	-2	11	32	·	·	50*
Cn1c(=O)c(C(=O)CCl)c(N)n(Cc2ccccc2)c1=O	69*	5	26	1	16	58*	46*	86*	51*
Cc1cc(C(=O)COC(=O)C2=COCCO2)c(C)n1-c1ccccc1	60*	-1	0	-19	14	83*	84*	32	72*
